These results are taken from PubChem BioAssay (NCI).

The panel holds about 83,000 compounds, 20% with a hit somewhere; the sample as a whole holds those more often.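 Treatment: one concentration, 48 hours, 96-well format. Scoring: percent growth, with anything below 10 considered active.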 Values without a mark were called inactive. Calls of active or inactive are those of the source.

What all share (assay): NCI-60 one-dose screen, 48 h (100 = growth as untreated, 0 = no growth, -100 = all killed)
Details in all cases: 10 µM

Assay [1] concerns T-47D breast.
Assay [2] concerns BT-549 breast.
Assay [3] concerns MDA-MB-435 melanoma.
Assay [4] relates to SW-620 colon.
Assay [5] has as its system MCF7 breast.
Assay [6] has as its system HCT-116 colon.
For assay [7], the system named is HCC-2998 colon.
Assay [8] relates to KM12 colon.
Assay [9] has as its system MDA-MB-468 breast.

In the case of `COc1ccc(/C=C/C(=O)c2ccc(N3CCN(C)CC3)cc2)c(C(F)(F)F)c1`, the growth in [1] was 39.7%; in assay [2], 40.7%; in [3], -54.9% (active); in assay [4] it was -80% (active); in [5] it was -54.1% (active); in assay [6] it was 11.4%. In addition, the growth was -49.4% (active) in assay [7], 8.95% (active) in assay [8] and -10.7% (active) in assay [9].
Take `C=C1CCC2C3(C)COC(c4c(F)cccc4F)OC3CCC2(C)C1CC(O)C1=CCOC1=O` (stereo not given): the growth in [1] was 47.6%; in assay [2] it was -9.18% (active); in assay [3], 40%; in assay [4], 3.41% (active); in assay [5] it was 19%; in assay [6] it was -31.2% (active). Further, the growth in assay [7] is 52.1%; in [8], 54.3%; in [9], 66.1%.
`N#Cc1c(NC(=O)c2ccc(C(F)(F)F)cc2)sc2c1CCC(O)=C2`: the growth was 22.9% in [1]; 58.7% in assay [2]; -33.8% (active) in [3]; 17.1% in assay [4]; 9.26% (active) in [5]; 23.9% in assay [6]. In addition, the values for the growth in assay [7], in assay [8] and in assay [9] were 47.3%, 18.2% and -31.9% (active), respectively.
With `O=C(CNc1nc(-c2ccccc2)cs1)Nc1cccc([N+](=O)[O-])c1`, the growth in [1] is -49.9% (active); in assay [2] it was -73.1% (active); in [3], -77.9% (active); in assay [4], -66.7% (active); in [5] it was -81.6% (active); in [6], -34.2% (active). The growth in assay [7] was -99.8% (active); in [8] it was -44% (active); in [9] it was -90.6% (active).
As for `COc1ccccc1C(=O)NNC(=O)CSc1nc2c(c(=O)[nH]1)CCCC2`, the growth is 81.2% in assay [1]; 101% in assay [2]; 109% in assay [3]; 112% in assay [4]; 95.8% in assay [5]; 102% in [6]. Also, the results for the growth in assay [7], in assay [8] and in assay [9] were 108%, 94.5% and 120%, respectively.
`CC(=O)Nc1nc(-c2ccc(N3CCN(C)CC3)c(NS(=O)(=O)c3ccc(C(F)(F)F)cc3)c2)cs1`: the growth is 25.4% in assay [1]; -29.4% (active) in [2]; 6.38% (active) in [3]; -41.6% (active) in [4]; 6.99% (active) in assay [5]; -75.8% (active) in [6]. Also, the growth in assay [7] is 15.4%; in assay [8], 2.44% (active); in [9], -29.3% (active).
Turning to `COc1cc(NC(=O)CSc2nnc(-c3ccc4nc(-c5ccc(Cl)cc5)[nH]c4c3)o2)cc(OC)c1OC`, the growth was 13.2% in [1]; 63.1% in assay [2]; 67.8% in assay [3]; 80.1% in [4]; 29.1% in assay [5]; 37.1% in [6]. Besides, the figures for the growth in [7], in assay [8] and in [9] were 110%, 70% and 58.3%, respectively.
Turning to `Cc1ccc(CNC(=O)Cc2ccc3c(c2)CN(C2CCC(=O)NC2=O)C3=O)cc1` (stereo not given), the growth in assay [1] was -4% (active); in assay [2], -46.4% (active); in assay [3] it was 13.7%; in assay [4] it was 4.15% (active); in assay [5], 15.1%; in assay [6], 65.2%. In addition, the growth in assay [7] is -23.5% (active); in assay [8], 1.17% (active); in assay [9] it was -50.8% (active).
With `CC(C)(C)Nc1nc2cc(Cl)c(Cl)cc2nc1S(C)(=O)=O`, the growth is 31.3% in assay [1]; -29.7% (active) in [2]; 44.6% in assay [3]; -74.5% (active) in [4]; 58.8% in [5]; 13.1% in assay [6]. Besides, the figures for the growth in assay [7], in assay [8] and in assay [9] were 42.2%, 81.3% and -28.5% (active), respectively.
On to `Cc1ccc(-c2nc3ccc(C(=O)N=Nc4c(O)[nH]c5ccc(Br)cc45)cc3[nH]2)cc1`, for which the growth in assay [1] was 84.7%; in [2] it was 138%; in assay [3] it was 57.9%; in assay [4], 7.03% (active); in assay [5], 21.7%; in assay [6], 26.3%. For the same compound, the growth was 20.5% in assay [7], 32.6% in [8] and 62.5% in assay [9].
With `CCCCCc1ccc(S(=O)(=O)Nc2cc(-c3csc(N(C)C(C)=O)n3)ccc2N2CCN(C)CC2)cc1`, the growth in assay [1] is -33.4% (active); in [2], 48.6%; in assay [3], 25.4%; in assay [4], 8.57% (active); in [5], 4.08% (active); in [6] it was -84.7% (active). For the same compound, the growth in assay [7] is 20.8%; in [8], 46.3%; in assay [9], 14.1%.
In the case of `Cc1cc(C)nc(NS(=O)(=O)c2ccc(N/C(N)=N/c3nccc(-c4ccccc4)n3)cc2)n1`, the growth in assay [1] was 25.1%; in assay [2], 83.7%; in assay [3], 86%; in assay [4] it was 93.8%; in assay [5], 37%; in assay [6] it was 76.6%. For the same compound, the values for the growth in [7], in [8] and in assay [9] were 85.3%, 78.8% and 64.2%, respectively.
`Cc1ccc(C(=O)CSc2nnc(-c3c[nH]c4ccccc34)n2-c2ccccc2)cc1`: the growth in [1] was 46.7%; in assay [2] it was 22.4%; in [3], 38.6%; in [4] it was 19%; in assay [5], 12.5%; in assay [6], 7.68% (active). The growth in assay [7] was 66.4%; in [8], 51%; in assay [9] it was 48%.
Take `COC(=O)c1c(C(=O)OC)c2n(c1C)[C@@H]([C@@H](C)[C@H]1CC[C@H]3[C@@H]4CCC5=CC(=O)CC[C@]5(C)[C@H]4CC[C@]13C)SC2`: the growth in assay [1] is 4.62% (active); in assay [2], -3.38% (active); in [3] it was 22.4%; in assay [4], 34.2%; in assay [5] it was 4.29% (active); in assay [6], 23.2%. The values for the growth in assay [7], in assay [8] and in assay [9] were 45%, 25.8% and 11.2%, respectively.
As to `Nc1nc(Nc2ccc(Cl)cc2)nn1Cc1cccc(Br)c1`, the growth is 19.3% in assay [1]; 34.2% in [2]; 36.7% in [3]; 61.9% in assay [4]; 18.2% in assay [5]; 35.2% in assay [6]. The growth was 5.71% (active) in [7], 16.7% in assay [8] and 28.1% in [9].
For `COc1ccc(CCN2C(=O)/C(=C/c3csc(C#N)n3)SC2=S)cc1OC`, the growth is -7.6% (active) in assay [1]; 24.5% in assay [2]; 23.5% in [3]; -20.5% (active) in [4]; -15.9% (active) in assay [5]; -69.1% (active) in [6]. For the same compound, the growth in assay [7] was 116%; in [8], 35%; in [9], -80.6% (active).
Consider `CCN1CCN(c2ccc(NC(=O)Nc3ccc(-c4cc(C(=O)NC)c5ncccc5n4)cc3)cc2C(F)(F)F)CC1`, for which the growth is 49.4% in assay [1]; -96% (active) in assay [2]; -100% (active) in assay [3]; -100% (active) in assay [4]; -83.1% (active) in [5]; -100% (active) in [6]. Besides, the growth in assay [7] was -100% (active); in assay [8], -98.8% (active); in assay [9] it was -96.4% (active).
As for `COc1ccc(-c2cc(C(=O)N=Nc3c(O)[nH]c4ccccc34)c3ccccc3n2)cc1`, the growth was 12.1% in assay [1]; 72.9% in assay [2]; 0.986% (active) in assay [3]; -30.2% (active) in [4]; -49.6% (active) in assay [5]; -43.3% (active) in assay [6]. Besides, the growth in assay [7] was -16.4% (active); in [8], -11.1% (active); in assay [9], -31.7% (active).
With `Cc1cc2nc3c4ccccc4n(CCO)c3nc2cc1C`, the growth in assay [1] was 73.5%; in [2], 78.7%; in [3], 94.6%; in assay [4] it was 75.5%; in assay [5], 52.1%; in assay [6], 34.4%. The growth in assay [7] was 123%; in assay [8] it was 92.2%; in [9] it was 74.4%.
`OCCNc1oc(-c2ccccc2)nc1[P+](c1ccccc1)(c1ccccc1)c1ccccc1`: the growth in assay [1] is 4.49% (active); in [2] it was -27.9% (active); in assay [3], 4.92% (active); in [4] it was 13.5%; in [5], 2.37% (active); in [6], 7.76% (active). The growth in assay [7] was 9.06% (active); in [8] it was -35.9% (active); in [9], -43.2% (active).
